Legend:
Assay in all cases: DAPPL (digital affinity profiling via proximity ligation, sequencing); 10 mM Tris-HCl pH 7.5, 50 mM NaCl, 1 mM DTT, 4% glycerol, room temperature, 30 min; GST-TFs on glutathione beads, 16-mer random dsDNA library, 0.1% formaldehyde crosslink after washing; high values mean tight binding
[1] = target: T1, FLI1 (Homo sapiens, UniProt Q01543 1-452); details: protein: recombinant; tags: N-terminal GST; dsDNA, one strand shown
T1 sequence: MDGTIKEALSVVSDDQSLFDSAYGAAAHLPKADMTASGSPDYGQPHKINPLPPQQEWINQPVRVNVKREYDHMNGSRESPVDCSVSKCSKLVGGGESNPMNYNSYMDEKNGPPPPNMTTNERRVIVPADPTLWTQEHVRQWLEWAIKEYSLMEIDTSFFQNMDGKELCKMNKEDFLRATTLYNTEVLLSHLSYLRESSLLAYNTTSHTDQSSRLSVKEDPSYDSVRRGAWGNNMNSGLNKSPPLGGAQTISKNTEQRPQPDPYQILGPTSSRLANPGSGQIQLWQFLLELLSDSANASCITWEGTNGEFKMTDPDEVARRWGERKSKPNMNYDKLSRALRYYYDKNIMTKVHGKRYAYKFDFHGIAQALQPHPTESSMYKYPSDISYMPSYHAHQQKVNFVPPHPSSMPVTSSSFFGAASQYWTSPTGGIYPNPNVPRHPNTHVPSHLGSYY
Summary of the method: (§1)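 Pools of DNA-barcoded human transcription factors, expressed in yeast as GST fusions on glutathione beads and combined with a tag-only sample, were incubated with 200 nmole of a 16-mer random double-stranded DNA library. Incubation took 30 min at room temperature in Tris/NaCl/DTT/glycerol buffer and was followed by washing, 0.1% formaldehyde crosslinking, proximity ligation (BsaI/T4 ligase, 1 h, 37 °C), PCR amplification and sequencing on an Illumina NextSeq500. Binding signal is the ratio of a hexamer's read frequency for a factor to its frequency for the tag-only sample.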

[2] = target: T2, ELK1 (Homo sapiens, UniProt P19419 1-428); details: protein: recombinant; tags: N-terminal GST; dsDNA, one strand shown
T2 sequence: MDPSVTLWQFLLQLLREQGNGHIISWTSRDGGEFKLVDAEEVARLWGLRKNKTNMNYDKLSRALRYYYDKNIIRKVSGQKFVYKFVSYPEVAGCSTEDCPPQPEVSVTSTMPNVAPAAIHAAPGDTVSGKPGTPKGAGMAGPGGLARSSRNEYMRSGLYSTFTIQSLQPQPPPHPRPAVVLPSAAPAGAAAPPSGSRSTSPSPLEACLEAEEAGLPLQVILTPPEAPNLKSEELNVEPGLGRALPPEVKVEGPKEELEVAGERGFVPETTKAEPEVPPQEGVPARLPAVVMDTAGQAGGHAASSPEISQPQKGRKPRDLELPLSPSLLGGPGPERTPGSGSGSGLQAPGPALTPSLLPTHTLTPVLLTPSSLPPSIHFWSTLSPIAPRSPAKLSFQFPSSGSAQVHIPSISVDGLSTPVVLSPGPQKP
Summary of the method: as §1

[3] = target: T3, GABPA (Homo sapiens, UniProt Q06546 1-454); details: protein: recombinant; tags: N-terminal GST; dsDNA, one strand shown
T3 sequence: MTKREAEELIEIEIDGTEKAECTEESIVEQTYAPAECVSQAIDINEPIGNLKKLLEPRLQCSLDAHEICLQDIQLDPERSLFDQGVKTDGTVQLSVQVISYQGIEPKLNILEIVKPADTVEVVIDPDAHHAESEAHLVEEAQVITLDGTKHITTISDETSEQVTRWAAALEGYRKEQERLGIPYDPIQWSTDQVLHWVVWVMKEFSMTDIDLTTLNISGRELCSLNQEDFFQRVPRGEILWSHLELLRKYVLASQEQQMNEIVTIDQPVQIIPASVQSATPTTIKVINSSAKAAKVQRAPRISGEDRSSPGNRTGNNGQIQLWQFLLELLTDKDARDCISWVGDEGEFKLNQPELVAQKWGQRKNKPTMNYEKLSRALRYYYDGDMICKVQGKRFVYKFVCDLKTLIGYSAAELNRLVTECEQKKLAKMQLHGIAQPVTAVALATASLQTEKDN
Summary of the method: as §1

[4] = target: T4, ERG (Homo sapiens, UniProt P11308 1-479); details: protein: recombinant; tags: N-terminal GST; dsDNA, one strand shown
T4 sequence: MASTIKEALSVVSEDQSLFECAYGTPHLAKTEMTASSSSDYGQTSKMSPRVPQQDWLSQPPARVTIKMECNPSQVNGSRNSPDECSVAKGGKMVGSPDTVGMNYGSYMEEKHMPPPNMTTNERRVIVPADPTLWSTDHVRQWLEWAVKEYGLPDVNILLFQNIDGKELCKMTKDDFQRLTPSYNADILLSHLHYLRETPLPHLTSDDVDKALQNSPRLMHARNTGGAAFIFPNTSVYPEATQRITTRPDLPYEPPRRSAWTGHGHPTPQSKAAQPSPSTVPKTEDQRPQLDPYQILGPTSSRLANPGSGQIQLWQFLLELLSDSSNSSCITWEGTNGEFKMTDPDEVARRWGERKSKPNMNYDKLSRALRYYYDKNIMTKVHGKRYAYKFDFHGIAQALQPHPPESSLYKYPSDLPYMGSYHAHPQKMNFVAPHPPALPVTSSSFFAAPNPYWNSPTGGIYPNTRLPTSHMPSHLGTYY
Summary of the method: as §1

[5] = target: ELF1 (Homo sapiens, UniProt P32519 1-619); details: protein: recombinant; tags: N-terminal GST; dsDNA, one strand shown
Summary of the method: as §1

[6] = target: T5, EHF (Homo sapiens, UniProt Q9NZC4 1-300); details: protein: recombinant; tags: N-terminal GST; dsDNA, one strand shown
T5 sequence: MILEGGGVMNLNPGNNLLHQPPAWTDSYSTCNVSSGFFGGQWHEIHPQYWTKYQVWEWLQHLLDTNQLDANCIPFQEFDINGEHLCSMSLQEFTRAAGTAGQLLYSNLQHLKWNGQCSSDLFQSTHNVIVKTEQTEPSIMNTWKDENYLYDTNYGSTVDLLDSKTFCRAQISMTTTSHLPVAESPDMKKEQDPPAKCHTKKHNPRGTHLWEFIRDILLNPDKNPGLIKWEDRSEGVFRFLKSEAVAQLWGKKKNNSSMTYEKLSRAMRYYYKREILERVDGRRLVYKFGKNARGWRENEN
Summary of the method: as §1

[7] = target: SPI1 (Homo sapiens, UniProt P17947 1-270); details: protein: recombinant; tags: N-terminal GST; dsDNA, one strand shown
Summary of the method: as §1

[8] = target: SPIB (Homo sapiens, UniProt Q01892 1-262); details: protein: recombinant; tags: N-terminal GST; dsDNA, one strand shown
Summary of the method: as §1

[9] = target: T6, ELK3 (Homo sapiens, UniProt P41970 1-407); details: protein: recombinant; tags: N-terminal GST; dsDNA, one strand shown
T6 sequence: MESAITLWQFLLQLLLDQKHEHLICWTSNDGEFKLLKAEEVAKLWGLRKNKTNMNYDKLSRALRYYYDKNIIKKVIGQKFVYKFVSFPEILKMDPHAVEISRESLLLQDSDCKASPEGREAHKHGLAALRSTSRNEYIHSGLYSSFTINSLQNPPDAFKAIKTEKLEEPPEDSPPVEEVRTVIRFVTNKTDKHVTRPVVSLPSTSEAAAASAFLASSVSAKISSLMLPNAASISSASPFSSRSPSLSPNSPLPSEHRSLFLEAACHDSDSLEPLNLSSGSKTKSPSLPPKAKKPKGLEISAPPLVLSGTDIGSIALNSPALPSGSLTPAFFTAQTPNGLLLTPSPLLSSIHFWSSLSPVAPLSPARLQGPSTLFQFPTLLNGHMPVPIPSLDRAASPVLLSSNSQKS
Summary of the method: as §1

[10] = target: T7, FEV (Homo sapiens, UniProt Q99581 1-238); details: protein: recombinant; tags: N-terminal GST; dsDNA, one strand shown
T7 sequence: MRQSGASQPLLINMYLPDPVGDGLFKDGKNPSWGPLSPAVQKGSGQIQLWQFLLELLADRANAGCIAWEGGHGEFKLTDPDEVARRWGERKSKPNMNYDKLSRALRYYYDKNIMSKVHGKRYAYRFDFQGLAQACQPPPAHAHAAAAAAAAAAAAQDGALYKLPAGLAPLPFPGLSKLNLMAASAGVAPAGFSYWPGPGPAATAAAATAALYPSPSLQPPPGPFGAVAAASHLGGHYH
Summary of the method: as §1

[11] = target: ETV5 (Homo sapiens, UniProt P41161 1-510); details: protein: recombinant; tags: N-terminal GST; dsDNA, one strand shown
Summary of the method: as §1

[12] = target: HSF1 (Homo sapiens, UniProt Q00613 1-529); details: protein: recombinant; tags: N-terminal GST; chain copies: 3; dsDNA, one strand shown
Summary of the method: as §1

[13] = target: T8, SPIC (Homo sapiens, UniProt Q8N5J4 1-248); details: protein: recombinant; tags: N-terminal GST; dsDNA, one strand shown
T8 sequence: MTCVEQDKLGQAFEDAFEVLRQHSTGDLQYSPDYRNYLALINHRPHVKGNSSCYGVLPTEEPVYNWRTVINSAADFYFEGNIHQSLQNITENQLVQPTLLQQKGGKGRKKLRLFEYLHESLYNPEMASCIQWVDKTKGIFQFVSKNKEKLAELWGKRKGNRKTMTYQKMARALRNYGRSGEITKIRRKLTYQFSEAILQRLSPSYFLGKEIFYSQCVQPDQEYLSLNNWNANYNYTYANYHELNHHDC
Summary of the method: as §1

[14] = target: ELF4 (Homo sapiens, UniProt Q99607 1-663); details: protein: recombinant; tags: N-terminal GST; dsDNA, one strand shown
Summary of the method: as §1

[15] = target: T9, ELK4 (Homo sapiens, UniProt P28324-2 1-405); details: protein: recombinant; tags: N-terminal GST; dsDNA, one strand shown
T9 sequence: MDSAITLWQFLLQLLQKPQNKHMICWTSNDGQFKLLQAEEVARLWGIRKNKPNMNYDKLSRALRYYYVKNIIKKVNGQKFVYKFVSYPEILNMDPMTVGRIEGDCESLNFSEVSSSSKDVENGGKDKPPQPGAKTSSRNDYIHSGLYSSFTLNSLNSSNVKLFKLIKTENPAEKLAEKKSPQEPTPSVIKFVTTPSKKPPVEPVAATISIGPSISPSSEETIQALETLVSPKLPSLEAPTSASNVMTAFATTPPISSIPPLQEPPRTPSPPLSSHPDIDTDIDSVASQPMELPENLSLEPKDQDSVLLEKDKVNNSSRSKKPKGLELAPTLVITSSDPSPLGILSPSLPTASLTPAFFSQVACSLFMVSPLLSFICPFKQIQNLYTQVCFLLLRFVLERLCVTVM
Summary of the method: as §1

[16] = target: T10, ETV2 (Homo sapiens, UniProt O00321 1-342); details: protein: recombinant; tags: N-terminal GST; dsDNA, one strand shown
T10 sequence: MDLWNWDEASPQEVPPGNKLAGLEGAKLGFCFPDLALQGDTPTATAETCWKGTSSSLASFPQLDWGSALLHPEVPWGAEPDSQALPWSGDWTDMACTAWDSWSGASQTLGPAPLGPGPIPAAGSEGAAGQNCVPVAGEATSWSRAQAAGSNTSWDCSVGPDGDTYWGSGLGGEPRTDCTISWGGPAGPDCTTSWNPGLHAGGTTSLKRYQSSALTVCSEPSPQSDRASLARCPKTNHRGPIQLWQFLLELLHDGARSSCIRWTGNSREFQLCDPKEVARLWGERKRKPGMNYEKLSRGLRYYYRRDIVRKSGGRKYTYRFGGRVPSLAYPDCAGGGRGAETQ
Summary of the method: as §1

[17] = target: T11, ELF3 (Homo sapiens, UniProt P78545 1-371); details: protein: recombinant; tags: N-terminal GST; dsDNA, one strand shown
T11 sequence: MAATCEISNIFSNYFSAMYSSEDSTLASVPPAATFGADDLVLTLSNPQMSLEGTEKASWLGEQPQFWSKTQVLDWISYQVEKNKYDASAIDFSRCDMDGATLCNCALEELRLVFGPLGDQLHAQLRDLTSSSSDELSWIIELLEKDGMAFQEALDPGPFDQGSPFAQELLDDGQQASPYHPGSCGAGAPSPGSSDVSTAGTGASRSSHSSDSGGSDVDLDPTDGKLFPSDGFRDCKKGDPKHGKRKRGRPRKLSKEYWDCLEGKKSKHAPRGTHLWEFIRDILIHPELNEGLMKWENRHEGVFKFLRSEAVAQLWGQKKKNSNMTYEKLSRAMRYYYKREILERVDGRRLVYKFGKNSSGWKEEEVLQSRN
Summary of the method: as §1

[18] = target: CRX (Homo sapiens, UniProt O43186 1-299); details: protein: recombinant; tags: N-terminal GST; dsDNA, one strand shown
Summary of the method: as §1

[19] = target: ETV1 (Homo sapiens, UniProt P50549 1-477); details: protein: recombinant; tags: N-terminal GST; dsDNA, one strand shown
Summary of the method: as §1

Sequence of ETV1 (P50549 whole entry): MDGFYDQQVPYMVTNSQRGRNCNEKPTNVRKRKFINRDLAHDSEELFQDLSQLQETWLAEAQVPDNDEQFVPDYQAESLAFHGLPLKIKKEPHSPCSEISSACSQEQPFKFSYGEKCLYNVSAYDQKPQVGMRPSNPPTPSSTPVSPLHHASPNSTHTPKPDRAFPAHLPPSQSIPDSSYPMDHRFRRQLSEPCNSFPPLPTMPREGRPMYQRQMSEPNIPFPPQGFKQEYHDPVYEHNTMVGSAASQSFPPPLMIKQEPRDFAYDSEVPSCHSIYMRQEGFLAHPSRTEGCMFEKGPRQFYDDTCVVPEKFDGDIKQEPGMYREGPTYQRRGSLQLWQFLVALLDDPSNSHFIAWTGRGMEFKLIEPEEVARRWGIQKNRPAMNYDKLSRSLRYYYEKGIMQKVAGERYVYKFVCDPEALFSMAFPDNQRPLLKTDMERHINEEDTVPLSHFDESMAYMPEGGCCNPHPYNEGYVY
Sequence of ETV5 (P41161 whole entry): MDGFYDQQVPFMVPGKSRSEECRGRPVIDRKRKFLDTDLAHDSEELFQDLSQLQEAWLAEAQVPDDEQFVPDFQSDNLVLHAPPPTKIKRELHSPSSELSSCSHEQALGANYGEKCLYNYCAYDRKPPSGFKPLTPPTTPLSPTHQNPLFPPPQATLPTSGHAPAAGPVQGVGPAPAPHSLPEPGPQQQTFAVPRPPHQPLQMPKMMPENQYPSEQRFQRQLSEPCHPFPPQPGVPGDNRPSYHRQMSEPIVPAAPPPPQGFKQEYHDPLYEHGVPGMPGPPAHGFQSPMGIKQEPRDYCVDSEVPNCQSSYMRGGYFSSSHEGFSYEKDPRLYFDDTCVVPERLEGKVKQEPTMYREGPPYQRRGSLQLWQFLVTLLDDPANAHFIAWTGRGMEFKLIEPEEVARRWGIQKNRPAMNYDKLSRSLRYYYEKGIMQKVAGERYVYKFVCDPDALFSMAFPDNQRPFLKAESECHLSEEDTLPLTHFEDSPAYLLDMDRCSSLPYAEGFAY
Sequence of HSF1 (Q00613 whole entry): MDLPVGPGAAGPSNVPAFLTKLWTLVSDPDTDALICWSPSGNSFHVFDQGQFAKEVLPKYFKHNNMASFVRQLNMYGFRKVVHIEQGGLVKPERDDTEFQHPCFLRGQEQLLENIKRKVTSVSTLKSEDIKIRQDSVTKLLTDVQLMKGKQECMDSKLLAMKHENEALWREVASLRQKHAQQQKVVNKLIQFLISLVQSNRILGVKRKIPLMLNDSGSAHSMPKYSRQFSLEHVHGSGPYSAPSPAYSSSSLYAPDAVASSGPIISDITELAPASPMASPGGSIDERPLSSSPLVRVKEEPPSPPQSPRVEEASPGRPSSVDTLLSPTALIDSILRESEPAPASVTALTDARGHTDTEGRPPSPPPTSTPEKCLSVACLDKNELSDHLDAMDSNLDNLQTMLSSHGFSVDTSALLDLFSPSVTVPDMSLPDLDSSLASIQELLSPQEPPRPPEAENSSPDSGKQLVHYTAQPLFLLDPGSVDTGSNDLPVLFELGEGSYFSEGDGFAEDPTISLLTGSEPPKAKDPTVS
Sequence of CRX (O43186 whole entry): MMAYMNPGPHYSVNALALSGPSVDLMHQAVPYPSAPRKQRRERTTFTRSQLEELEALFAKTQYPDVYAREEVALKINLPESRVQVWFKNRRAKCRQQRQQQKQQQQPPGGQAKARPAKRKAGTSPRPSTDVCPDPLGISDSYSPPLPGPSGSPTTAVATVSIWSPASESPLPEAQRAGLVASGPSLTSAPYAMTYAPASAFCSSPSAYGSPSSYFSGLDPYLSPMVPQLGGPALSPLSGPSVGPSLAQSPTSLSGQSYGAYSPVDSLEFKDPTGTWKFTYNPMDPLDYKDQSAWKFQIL
Sequence of ELF1 (P32519 whole entry): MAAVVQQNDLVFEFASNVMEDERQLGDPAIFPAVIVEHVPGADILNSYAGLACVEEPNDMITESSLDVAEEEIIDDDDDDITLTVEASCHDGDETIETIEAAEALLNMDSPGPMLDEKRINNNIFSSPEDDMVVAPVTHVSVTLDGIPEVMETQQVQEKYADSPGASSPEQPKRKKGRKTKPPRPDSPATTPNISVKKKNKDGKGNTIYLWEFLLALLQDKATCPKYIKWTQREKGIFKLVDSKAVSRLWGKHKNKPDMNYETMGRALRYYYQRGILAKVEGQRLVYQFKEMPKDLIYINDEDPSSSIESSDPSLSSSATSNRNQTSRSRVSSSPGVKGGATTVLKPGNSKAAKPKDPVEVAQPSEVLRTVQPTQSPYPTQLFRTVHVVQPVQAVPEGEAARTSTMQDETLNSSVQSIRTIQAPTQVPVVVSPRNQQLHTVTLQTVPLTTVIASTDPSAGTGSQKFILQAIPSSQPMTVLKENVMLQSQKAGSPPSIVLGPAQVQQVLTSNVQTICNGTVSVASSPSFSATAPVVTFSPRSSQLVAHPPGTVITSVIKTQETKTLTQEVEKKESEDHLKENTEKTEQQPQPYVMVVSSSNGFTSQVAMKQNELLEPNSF
Sequence of SPIB (Q01892 whole entry): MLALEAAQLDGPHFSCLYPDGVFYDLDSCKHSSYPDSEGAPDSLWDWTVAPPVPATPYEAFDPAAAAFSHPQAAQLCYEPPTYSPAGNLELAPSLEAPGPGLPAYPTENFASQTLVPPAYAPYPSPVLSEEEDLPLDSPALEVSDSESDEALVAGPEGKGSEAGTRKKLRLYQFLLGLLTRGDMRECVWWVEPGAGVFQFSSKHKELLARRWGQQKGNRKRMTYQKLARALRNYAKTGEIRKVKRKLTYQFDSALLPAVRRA
Sequence of ELF4 (Q99607 whole entry): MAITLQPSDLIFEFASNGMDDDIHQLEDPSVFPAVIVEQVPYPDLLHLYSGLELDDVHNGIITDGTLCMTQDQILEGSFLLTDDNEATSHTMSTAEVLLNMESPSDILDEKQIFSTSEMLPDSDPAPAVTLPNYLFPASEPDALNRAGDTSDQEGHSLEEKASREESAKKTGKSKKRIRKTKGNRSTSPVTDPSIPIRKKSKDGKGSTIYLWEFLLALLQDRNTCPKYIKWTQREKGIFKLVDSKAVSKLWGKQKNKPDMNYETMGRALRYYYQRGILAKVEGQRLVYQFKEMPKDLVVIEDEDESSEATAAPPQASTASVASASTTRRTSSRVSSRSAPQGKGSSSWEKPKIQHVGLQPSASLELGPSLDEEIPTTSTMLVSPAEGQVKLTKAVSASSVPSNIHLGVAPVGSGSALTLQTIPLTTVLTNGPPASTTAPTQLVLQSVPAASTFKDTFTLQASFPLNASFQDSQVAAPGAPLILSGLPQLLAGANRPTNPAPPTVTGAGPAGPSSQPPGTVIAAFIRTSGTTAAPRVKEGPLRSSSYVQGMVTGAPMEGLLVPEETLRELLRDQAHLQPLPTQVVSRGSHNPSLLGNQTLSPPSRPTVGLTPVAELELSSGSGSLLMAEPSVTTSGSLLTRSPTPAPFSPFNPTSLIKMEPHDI

With GAAATC the binding signal [1] was 1.38 fold enrichment (6-mer frequency, TF over GST control), the binding signal [2] was 1.47 fold enrichment (6-mer frequency, TF over GST control) and the binding signal [3] was 1.34 fold enrichment (6-mer frequency, TF over GST control). For the same sequence, the binding signal [4] was 1.65 fold enrichment (6-mer frequency, TF over GST control), the binding signal [5] was 1.36 fold enrichment (6-mer frequency, TF over GST control) and the binding signal [6] was 1.53 fold enrichment (6-mer frequency, TF over GST control). For the same sequence, the binding signal [7] was 1.4 fold enrichment (6-mer frequency, TF over GST control), the binding signal [8] was 1.55 fold enrichment (6-mer frequency, TF over GST control) and the binding signal [9] was 1.42 fold enrichment (6-mer frequency, TF over GST control). For the same sequence, the binding signal [10] was 2.32 fold enrichment (6-mer frequency, TF over GST control), the binding signal [11] was 1.58 fold enrichment (6-mer frequency, TF over GST control) and the binding signal [12] was 1.23 fold enrichment (6-mer frequency, TF over GST control). For the same sequence, the binding signal [13] was 1.48 fold enrichment (6-mer frequency, TF over GST control), the binding signal [14] was 1.42 fold enrichment (6-mer frequency, TF over GST control) and the binding signal [15] was 1.31 fold enrichment (6-mer frequency, TF over GST control). The binding signal [16] was 1.45 fold enrichment (6-mer frequency, TF over GST control), the binding signal [17] was 1.27 fold enrichment (6-mer frequency, TF over GST control) and the binding signal [18] was 1.26 fold enrichment (6-mer frequency, TF over GST control). For the same sequence, the binding signal [19] was 1.5 fold enrichment (6-mer frequency, TF over GST control).
